Bioassay records as filed in PubChem.
Compounds with a hit are over-represented: about 2.9% of the library has one in this group of screens.
Pol eta inh – DNA polymerase eta (human) inhibition | Potency, µM (doses to about 114 µM), for inactives: at the top dose activity change, negative = inhibition, usual class: inhibitors | 390,000 compounds, 1.2% hits | Q9Y253 | recombinant Pol eta, fluorescent DNA replication assay | AID 588591; further: potency means the concentration at half of the fitted maximal effect; on the % scale 0 is the no-effect control and ±100 the full control effect
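Pol eta (10 nM) was preincubated with compounds for 15 min at room temperature, after which fluorescent replication substrate (50 nM final) was added to start the reaction. Fluorescence was read kinetically at 0 and 10 min.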
Pol iota inh – DNA polymerase iota (human) inhibition; 390,000 compounds, 1% hits; Potency, µM (highest dose often 115 µM), without a hit: at the top dose activity, negative = inhibition, usual class: inhibitors; Pol iota fluorescent replication assay, 10 min; Q9UNA4; AID 588590; further: potency means the concentration at half of the fitted maximal effect
Target sequence (Q9UNA4 whole entry, looked up): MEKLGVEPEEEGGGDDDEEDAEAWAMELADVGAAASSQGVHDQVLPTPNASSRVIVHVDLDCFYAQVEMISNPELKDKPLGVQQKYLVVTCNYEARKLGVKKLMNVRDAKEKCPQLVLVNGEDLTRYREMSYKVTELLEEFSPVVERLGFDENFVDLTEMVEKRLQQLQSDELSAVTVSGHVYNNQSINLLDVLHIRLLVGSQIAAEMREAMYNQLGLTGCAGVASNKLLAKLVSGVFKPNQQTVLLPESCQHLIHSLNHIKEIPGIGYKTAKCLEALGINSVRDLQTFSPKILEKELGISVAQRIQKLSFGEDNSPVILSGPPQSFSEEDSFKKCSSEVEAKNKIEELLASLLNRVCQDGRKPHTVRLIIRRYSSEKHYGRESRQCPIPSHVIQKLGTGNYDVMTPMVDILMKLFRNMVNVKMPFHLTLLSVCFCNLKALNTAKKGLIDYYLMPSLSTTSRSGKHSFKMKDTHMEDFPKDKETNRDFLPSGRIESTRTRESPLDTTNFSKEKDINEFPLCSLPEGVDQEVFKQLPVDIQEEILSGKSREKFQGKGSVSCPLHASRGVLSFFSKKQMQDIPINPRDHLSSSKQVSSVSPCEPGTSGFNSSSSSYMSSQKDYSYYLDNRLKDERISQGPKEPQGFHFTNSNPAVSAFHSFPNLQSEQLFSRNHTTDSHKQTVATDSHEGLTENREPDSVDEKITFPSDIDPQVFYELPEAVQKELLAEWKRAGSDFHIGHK
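Pol iota at 10 nM preincubated 15 min with compounds at room temperature; reaction started with fluorescent substrate, 50 nM final. Fluorescence read kinetically at 0 and 10 min; buffer-only wells as negative control.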
PI5P4Ka inh – inhibitors of human PI5P4K alpha. P48426. PI5P4Kalpha enzyme, ADP-Glo luminescence, 60 min; hits give low values. max response, %. 330,000 compounds, 1.2% hits. AID 652105; active means max response of -50% or lower; inconclusive means between -30% and -50%; inactive means -30% or higher; further: value at the top dose of about 77 µM; on the % scale 0 is the no-effect control and ±100 the full control effect
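PI5P4Kalpha ADP-Glo assay; 5 microM ATP final; 60 min RT reaction; HEPES pH 7.4/EGTA/CHAPS, 5% DMSO; controls lacking substrate or enzyme; luminescent end-point.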
POLB inh – inhibitors of human DNA polymerase beta; Potency, µM (doses to about 114 µM), for the others: top-dose activity change, negative = inhibition, usual class: inhibitors; P06746; 340,000 compounds, 1.3% hits; Pol beta primer extension/strand displacement, fluorescence kinetic; further: potency means the concentration at half of the fitted maximal effect; on the % scale 0 is the no-effect control and ±100 the full control effect
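Pol beta (10 nM) and compounds were preincubated 15 min at room temperature, then 50 nM substrate (final) started primer extension/strand displacement. Reads were taken at 0 and 10 min; concentration-response data were fitted to a four-parameter Hill equation.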
Pol kappa inh – blocks human DNA polymerase kappa activity | Q9UBT6 | purified Pol kappa, fluorescent DNA synthesis assay, 10 min | Potency, µM (titrated, usually from 107 µM), for the others: at the highest dose activity, negative = inhibition, most hits filed as inhibitors | 400,000 compounds, 0.53% hits; further: potency means the concentration at half of the fitted maximal effect; on the % scale 0 is the no-effect control and ±100 the full control effect
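Enzyme at 10 nM met test compounds for 15 min at room temperature. Substrate addition (50 nM final) began the reaction, which was monitored by fluorescence at 0 and 10 min.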
ALOX12 inh – ALOX12 (human) lipoxygenase inhibition; P18054; purified 12hLO, xylenol orange hydroperoxide absorbance; Potency, µM (top dose mostly 108 µM), for inactives: at the top dose activity change, negative = inhibition, actives largely listed as inhibitors; 580,000 compounds, 1.1% hits; AID 1671190; further: potency means the concentration at half of the fitted maximal effect; on the % scale 0 is the no-effect control and ±100 the full control effect
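Purified human 12hLO at 150 nM in 25 mM Hepes, 0.01% Triton X-100, pH 7.0, preincubated 15 min at room temperature with compound. Reaction started with 40 uM arachidonic acid, 30 min at room temperature. Hydroperoxide measured by Fe-xylenol orange, 573/405 nm absorbance ratio.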
Active calls of the source: *; ? = inconclusive; . = no result shown; [ ] = dose if it differs, or a comment. Unless noted, the call rests on the fitted dose curve; in most records, active means well fitted inhibition curve with a large enough effect; inconclusive means small, poorly fitted or top-dose-only effect, or another doubt; inactive means no such curve, though single readings can be large or run the other way.

SMILES	Pol eta inh	Pol iota inh	PI5P4Ka inh	POLB inh	Pol kappa inh	ALOX12 inh
CCC(C)c1ccc(NC(=S)Nc2ccc(OC)cc2)cc1 (centres undefined)	-16.5%	-0.9%	9.6	-19.8%	0.5%	44.7µM*
COC(=O)c1cccc(-c2ccc(C(c3c(C)[nH][nH]c3=O)c3c(C)[nH][nH]c3=O)o2)c1	-5.3%	7.08µM*	?	?	-7.3%	?
O=[N+]([O-])c1c(Nc2ccccc2)cc(Cl)c2nonc12	.	.	.	.	.	-95.6%
COc1ccc(C2CC(c3cccs3)=NN2C(=O)CSc2nc(=O)n3ccc(C)cc3n2)cc1 (centres undefined)	?	22.4µM*	?	.	-25.1%	.
N#C/C(=C\c1ccc(OC(F)F)cc1)C(=O)N1CCCCC1	-6.9%	15.8%	1.6	1.3%	7.2%	6.8%
N#CC1=C(N)OC2=C(CCC/C2=C/c2ccoc2)C1c1ccoc1 (centres undefined)	.	.	.	14.1µM*	.	.
O=c1c2ccccc2sn1-c1ccc(Cl)cc1	0.3%	.	-99.5*	.	.	0.251µM*
COc1cc(/C=C2/C(=N)N3C(=NC2=O)SN=C3S(C)(=O)=O)ccc1OS(=O)(=O)c1ccccc1	.	.	.	-53.4%	.	.
O=C(NCCCc1ccccc1)c1cc(-c2ccncc2)nc2ccccc12	.	.	.	.	.	31.0%
COc1cccc(C(=O)COC(=O)C(CC(=O)c2ccccc2)Nc2ccccc2OC)c1 (centres undefined)	.	.	.	.	.	5.4%
CN=c1scc(-c2ccc([N+](=O)[O-])cc2)n1/N=C/c1ccco1	-20.2%	99.1%	?	7.4%	-3.3%	?
Cc1ccc(-c2nnn(CC(=O)c3c[nH]c4ccccc34)n2)cc1	.	.	.	.	.	-6.9%
COc1ccc(-n2cc(CN3CCCC(O)C3)c(-c3cccc(F)c3)n2)cc1 (centres undefined)	.	.	.	.	.	12.9%
COc1cccc(CNC(=O)CCc2c(C)c3cc4c(C)coc4c(C)c3oc2=O)c1	?	?	.	25.1µM*	-22.5%	?
COc1ccc(C2=NN(C(=O)CSc3nc4ncc(Cl)cc4[nH]3)C(c3ccco3)C2)cc1 (centres undefined)	-10.5%	44.7µM*	-29.6	11.4%	89.1µM*	?
CC(C)(O)c1ccc2c(c1)CCC1C(C)(C(=O)O)CCCC21C (centres undefined)	?	?	-16.5	39.8µM*	-38.6%	11.2%
CCOc1cc(C2CC(=O)NC(SCC)=C2C#N)ccc1O (centres undefined)	-8.9%	13.4%	4.2	21.9%	1.7%	2.5%
O=c1c2c(nc(NCCO)n1C1CCCCC1)-c1ccccc1CC21CCCC1	.	.	.	.	.	5.0%
CC(O)c1ccc(-c2ccc(CNCc3cccs3)o2)cc1 (centres undefined)	.	.	.	.	.	7.6%
CCOc1cccc(-c2c(C(=O)N/N=C/c3cccs3)nnn2-c2nonc2N)c1	13.5%	79.4µM*	?	?	?	-11.6%
Nn1c(SCC(=O)NC2CCCCC2)nnc1C1CC1	1.1%	0.8%	0.1	0.316µM*	-18.3%	7.4%
S=c1[nH]nc2ccc3ccccc3n12	.	.	-60.8*	.	.	?
O=C1ON=C(c2ccccc2)/C1=C/c1ccc(O)cc1	-12.9%	-9.8%	?	-1.3%	-2.3%	44.7µM*
Cc1cn2c(N)c(/C=C3\C=Nc4ccccc43)c(=O)nc2s1	-4.2%	?	-13.0	-3.7%	-7.0%	187.3%
Cc1nc(NS(=O)(=O)c2ccccc2)sc1NC(=O)Nc1ccc(Cl)cc1	6.2%	-0.5%	-20.6	-7.2%	-2.1%	39.8µM*
SMILES	Pol eta inh	Pol iota inh	PI5P4Ka inh	POLB inh	Pol kappa inh	ALOX12 inh
O=C(CCc1c[nH]c2ccccc12)Nc1cccc(O)c1	.	.	.	.	.	39.9%
O=C1CC(c2ccccc2)N(C(=O)CNC(=O)c2[nH]nc3c2CCc2ccccc2-3)CCCCCCN1 (centres undefined)	.	.	.	.	.	21.1%
CC(=O)Nc1ccc(C(=O)COC(=O)c2nc3nc(C)cc(C)n3n2)cc1	?	-21.0%	-23.3	.	-0.9%	39.8µM*
O=C(C[n+]1csc2ccccc21)c1ccc(O)c(O)c1	.	14.1µM*	.	.	25.1µM*	.
Cc1ccc(C(=O)N/N=C/c2cccc(OC(=O)/C=C/c3ccco3)c2)cn1	?	?	?	20µM*	-36.2%	-8.0%
COc1cc(NC(=O)COc2ccccc2[N+](=O)[O-])ccc1NC(=O)c1cccs1	?	?	0.1	?	-4.2%	0.9%
Cc1ccc2cc3c(N)c(C(=O)Nc4c(C)[nH]c(=O)[nH]c4=O)sc3nc2c1	?	?	0.5	?	-28.5%	-25.6%
Cc1nn(Cc2ccccc2)c(C)c1CNS(=O)(=O)c1ccccc1	.	.	.	.	.	10.3%
COc1ccc(OC)c(Nc2nc(=O)c3cccnc3s2)c1	-6.2%	?	-88.9*	2.2%	-18.0%	.
O=C(Nc1ccc(CC23CC4CC(CC(C4)C2)C3)cc1)c1ccc(F)cc1	.	.	.	.	.	18.2%
COc1ccc(NC(=O)CC(C)=O)c(OC)c1	4.0%	-28.4%	-64.4*	-0.1%	-1.2%	-3.3%
Cc1noc(C)c1-c1cc2c(c(-c3cccc(OC(C)C)c3)c1)C(=O)N(C)C2	.	.	.	.	.	10.8%[176 µM]
O=C(Nc1cc(F)ccc1F)c1nc2ccccc2nc1N1CCCCC1	.	.	.	.	.	7.9%
COc1ccc(S(=O)(=O)Oc2ccc3oc(=O)c(-c4ccccc4)c(C)c3c2)cc1	.	.	.	.	.	24.9%
Cc1nc2c(O)c3c(c(O)c2nc1C)C1C=CC3CC1	2.2%	14.1µM*	5.2	.	-5.0%	?
COc1ccccc1CNC(=O)c1ccccc1C(=O)NC(CC(C)C)C(=O)NCc1ccccc1OC (centres undefined)	-34.1%	70.8µM*	3.1	4.5%	-11.8%	-15.2%
Cc1ccc(N2CC(C(=O)OCC(=O)Nc3ccc(Cl)cc3)CC2=O)cc1 (centres undefined)	-11.0%	79.4µM*	16.3	.	-6.0%	-20.9%
O=C1CN(/N=C\c2ccc([N+](=O)[O-])o2)C(=O)N1	.	.	.	.	-17.2%[12 µM]	.
O=C(Nc1nnc(SCc2ccc(F)cc2)s1)c1ccc2ncsc2c1	-6.1%	3.16µM*	?	2.5%	1.0%	?
O=S(=O)(NC[C@H]1Cn2c(-c3ccc(F)cc3)cnc2CO1)c1ccc(Cl)cc1	.	.	.	.	.	50.1µM*
O=C(O)/C=C/c1ccc(F)c(Cl)c1	.	.	.	.	.	-1.3%
CC(=O)c1c(N2CCN(c3cccc(Cl)c3)CC2)nc(=S)n(-c2ccccc2)c1C	-9.5%	-7.6%	.	3.4%	-3.9%	35.5µM*
CCC1=NN2C(=N)/C(=C\c3cccn3-c3c(C)cccc3C)C(=O)N=C2S1	-10.1%	-4.5%	-21.4	2.3%	-5.9%[60.1 µM]	-1.7%
Cc1ccc(C(=O)/C=C/C(=O)c2ccc(C)cc2)cc1	-20.9%	30.0%	-52.7*	3.4%	-7.4%	-16.3%
CCc1cc2c(=O)c(Oc3ccccc3)c(C(F)(F)F)oc2cc1OC(=O)c1ccccc1Cl	.	.	.	.	.	-54.6%
N#Cc1cc2c([nH]c1=S)CCCC2	-12.0%	?	-72.6*	0.2%	-18.0%	14.1µM*
C/C(=N/NC(N)=S)c1ccc(Br)s1	-18.1%	24.3%	2.2	1.0%	-21.2%	25.1µM*
